Consider 102 compounds from PubChem BioAssay AID873 (PCMD, 2007).

The campaign covered roughly 210,000 compounds. About 1,300 (0.62%) were called active. For the sample, actives were picked, then their nearest neighbours and some compounds at random. Values without a mark were called inactive.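 The calls were made as follows: active = inhibition of 40% or more; inactive = the rest.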

Chain of Kallikrein-5 (Homo sapiens) (Q9Y337 67-293 limits assumed): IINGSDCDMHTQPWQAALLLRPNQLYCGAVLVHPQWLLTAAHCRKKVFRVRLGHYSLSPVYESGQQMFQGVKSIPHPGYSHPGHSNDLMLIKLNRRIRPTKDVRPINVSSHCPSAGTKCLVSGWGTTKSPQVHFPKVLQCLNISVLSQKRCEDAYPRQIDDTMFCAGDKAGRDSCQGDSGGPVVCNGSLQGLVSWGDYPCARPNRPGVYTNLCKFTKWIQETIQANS

This test concerns the target Kallikrein-5 (Homo sapiens) (UniProt Q9Y337). In words: human KLK5 protease inhibitors, primary screen, biochemical, 1536-well (AID 873).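 Also: 0% = enzyme controls without compound and 100% = no-enzyme blanks.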 The conditions noted are these: recombinant hK5, fluorogenic AMC substrate cleavage; at 5 µM; hits give high values.
Take `COc1ccc(C(C(=O)NC(C)(C)C)N(C(=O)Cn2nnc3ccccc32)c2ccc(C(C)=O)cc2)cc1O` (configuration not stated): the inhibition – broadly, the change of the read-out against control, counted positive when it falls – is -4.08%.
As to `COC(=O)c1cc(C(=O)OCC(=O)Nc2cc(C)on2)cc([N+](=O)[O-])c1`, the inhibition was 23.6%.
`C/C(Cc1ccccc1)=N\NC(=O)CNC(=O)c1cccc(Br)c1`: the inhibition is -15.8%.
With `NC(=O)c1nsc(C(=O)N(CC(=O)NCc2ccc(F)cc2)Cc2ccco2)c1N`, the inhibition was 69.4% (active).
In the case of `CNc1ccc([N+](=O)[O-])cc1C(=O)O`, the inhibition is -11.4%.
Regarding `CS(=O)(=O)N(CC(=O)Nc1ccc(F)cc1F)c1cccc([N+](=O)[O-])c1`, the inhibition is 62.8% (active).
For `Cc1nnc(SCC(=O)N2CCOCC2)[nH]c1=O` the value was -13.7%; for `O=C(O)CCCC(=O)Nc1ccc(Oc2cccc(C(F)(F)F)c2)nc1`, -2.65%; for `O=C(Cn1cc(C(=O)c2cccs2)c2ccccc21)NCc1cccs1`, -1.96%.
As to `Cc1ccc(Nc2nc(N)nc(CN3CCN(Cc4ccccc4)CC3)n2)cc1Cl`, the inhibition was -2.25%.
For the compound `CN1CCN(S(=O)(=O)c2cccc(C(=O)O)c2)CC1`, the inhibition is -1.38%.
On to `O=C(CSc1nnc(-c2cccnc2)n1Cc1ccco1)c1ccc(Cl)c(Cl)c1`, for which the inhibition is -11.9%.
For the compound `Cc1ccc(Oc2nc(-c3ccccn3)nc3ccccc23)cc1`, the inhibition is -11.3%.
For `O=C(NCCc1ccccc1)c1ccc(OCCOc2ccccc2)cc1` the value was 79.7% (active).
For `Cc1cccc(NC(=S)Nc2ccc(Cl)c(Cl)c2)c1`, the inhibition is -7.18%.
For `COC(=O)c1nc(NC(=O)c2ccccc2)n[nH]1` the value was 45% (active); for `Cc1ccc(C(O)P(=O)(OC(C)C)c2ccc(N(C)C)cc2)cc1` (configuration not stated), -0.37%.
As to `CCOC(=O)c1ccc(NC(=O)c2cc(=O)[nH]c3ccccc23)cc1`, the inhibition is -1.31%.
Turning to `Cc1ccccc1Cn1c2ccccc2c2cnn(CC(=O)NCc3ccco3)c(=O)c21`, the inhibition is 1.05%.
On to `O=C(Nc1ccccc1-c1nnn(CC(=O)N2CCN(c3ccccc3)CC2)n1)c1cccs1`, for which the inhibition was 8.06%.
Turning to `Cc1ccccc1CSc1nnc(CCCCCNC(=O)OC(C)(C)C)o1`, the inhibition was 0.98%.
The same measure for `NC(=O)N1CCc2ccccc21`: -6.77%.
Regarding `O=C(CSc1nnc(-c2cccnc2)n1Cc1ccco1)c1ccc(Cl)cc1`, the inhibition is -15.7%.
For `CC(C)c1ccc(NC(=S)NNc2ccc(Cl)c(C(=O)O)c2)cc1` the value was 5.6%; for `C/C(=N\NC(=S)NCc1ccccc1)C1CCCCC1`, -4.43%; for `COc1ccccc1-n1cnc2cc(NS(=O)(=O)c3ccccc3)ccc21`, 53.3% (active).
With `C[C@@H](NC(=O)OC(C)(C)C)c1nnc(S(=O)(=O)Cc2ccccc2)o1`, the inhibition is -1.93%.
For the compound `O=C(Nc1ccccc1)N1CCN(C2c3ccccc3-c3ccccc32)CC1`, the inhibition is 1.85%.
Regarding `Cc1cccc(C)c1OCC(O)CN1CCCCC1` (configuration not stated), the inhibition was -7.75%.
In the case of `CCN(CC)S(=O)(=O)c1ccc(NC(=O)CN(c2cccc(F)c2)S(C)(=O)=O)cc1`, the inhibition was -2.67%.
For `O=C(O)/C=C/c1cn(Cc2ccccc2)nc1-c1cccs1`, the inhibition is -5.27%.
On to `Brc1ccc2ncnc(NCc3cccnc3)c2c1`, for which the inhibition was -4.89%.
With `CC(C)c1nc(SCC(=O)NC(=O)NC(C)(C)C)n[nH]1`, the inhibition was -0.71%.
For `Cc1c(C(=O)N(Cc2ccccc2)Cc2cccnc2)cnn1-c1ccc(F)cc1` the value was -6%; for `COCCNC(=S)N1CCN(C)CC1`, 0.97%.
The same measure for `COc1cc2c(cc1OC)C(/C=C/c1ccco1)=NCC2`: 4.43%; for `C=CCn1c(SCC(=O)c2ccc(Br)cc2)nnc1C(C)NC(=O)Cc1ccc(OC)cc1` (configuration not stated): 53% (active); for `Clc1ccc2nc(-c3ccccc3)nc(C(Cl)Cl)c2c1`: 0.33%.
As to `COC(=O)c1sc(C(F)(F)F)c(-c2ccccc2)c1S(=O)(=O)N(C)C`, the inhibition was 0.56%.
Consider `CC1(C)CCSC(/C=C/c2ccccc2)=N1`, for which the inhibition is -4.94%.
Turning to `Cc1ccc(-c2csc(SCC(=O)Nc3cc(C)on3)n2)cc1`, the inhibition was -2.17%.
Take `CCOC(=O)c1ccc(NC(=O)Cn2cnc3cc(C)c(C)cc32)cc1`: the inhibition was 3.77%.
The same measure for `O=C(CNc1ccc(F)cc1F)NC(=O)NCc1ccco1`: -1.58%; for `CCOC(=O)CN(C)S(=O)(=O)c1ccc(-c2cc(C(=O)OC)sc2C(F)(F)F)cc1`: 74.9% (active).
Take `COCCCNC(=O)c1ccc2c(c1)ncn2-c1ccccc1OC`: the inhibition is -11.7%.
Regarding `Cc1nnc(SCC(=O)N2CCc3ccccc3C2)s1`, the inhibition is 16.7%.
Regarding `COCc1cc(=O)[nH]c(-c2ccc(C(F)(F)F)cc2)n1`, the inhibition was -1.98%.
The same measure for `C=CCc1ccc(OCC(O)CN2CCN(Cc3ccccc3)CC2)c(OC)c1` (configuration not stated): -1.55%; for `Cc1cc(F)ccc1NC(=O)C(C)n1c2ccccc2c2nc(=O)cc(C)n21` (configuration not stated): 0.22%; for `CCCN(CC(=O)Nc1ccccc1C)C(=O)c1cc(=O)[nH]c2ccccc12`: 45.5% (active).
`CCOc1ccc(/C(O)=C2\C(=O)C(=O)N(c3ccc(OC)cc3)C2c2ccccc2[N+](=O)[O-])cc1` (configuration not stated): the inhibition is -0.1%.
As for `Cc1nc2nc(SCC(=O)c3ccccc3)[nH]c2cc1Br`, the inhibition was 1.2%.
Regarding `O=C(CS(=O)(=O)c1cn(Cc2cccc(F)c2)c2ccccc12)N1CCCCC1`, the inhibition is -11.7%.
Consider `Cc1ccc(S(=O)(=O)N(C)CC(=O)OCC(=O)Nc2ccccc2)cc1`, for which the inhibition is 2.05%.
Turning to `C/C(=N\NC(=S)NCc1ccccc1)c1ccc(Cl)cc1`, the inhibition is 56.7% (active).
Turning to `COc1cccc2c1OCC1COc3c(c(=O)n(C)c(=O)n3C)C21` (configuration not stated), the inhibition is 50.2% (active).
Regarding `CNC(=O)NC(=O)C(C)N1CCN(C/C=C/c2ccccc2)CC1` (configuration not stated), the inhibition is -1.97%.
In the case of `O=C(NN1C(=O)C2C3C=CC(C4CC34)C2C1=O)c1ccc(Cl)cc1` (configuration not stated), the inhibition was -4.1%.
Regarding `Cc1cc2c(cc1C)N(Cc1ccccc1)C1=NCCCN12`, the inhibition was -0.81%.
On to `CC(C)=C(NC(=O)c1ccccc1)C(=O)N/N=C(\C)c1ccccc1O`, for which the inhibition was 48.4% (active).
Consider `Cc1ccc(NNC(=O)C2CCC2)cc1C`, for which the inhibition was -0.44%.
For the compound `Cc1cc(C)n(CC(C)NCc2c(C(=O)N3CCOCC3)nc3c(C)cccn23)n1` (configuration not stated), the inhibition is 1.63%.
Take `Cc1cc(C(=O)NCCc2ccc(Cl)cc2)n(-c2ccccc2)n1`: the inhibition was 0.87%.
Take `O=C(OCN1C(=O)c2ccccc2C1=O)/C(=C\c1ccco1)NC(=O)c1ccccc1`: the inhibition was 41.6% (active).
Regarding `CCC(=O)/C=C1\Sc2ccccc2N1CC`, the inhibition was -8.47%.
In the case of `O=C(NCCOc1ccccc1)c1ccccc1`, the inhibition is -2.43%.
With `O=C(Nc1nnc(COc2ccccc2)s1)Nc1ccccc1F`, the inhibition is 0.25%.
Take `O=C(CS(=O)(=O)c1cn(Cc2ccc(Cl)cc2)c2ccccc12)N1CCOCC1`: the inhibition is 47% (active).
The same measure for `O=C(CN1CCN(Cc2ccccc2)CC1)NC(c1ccccc1)c1ccccc1`: -1.99%.
Consider `C=CCn1c(SCCOc2ccc(OC)cc2)nnc1C(NC(=O)c1ccc(OC)cc1)C(C)C` (configuration not stated), for which the inhibition is 2.79%.
Take `CC(C)Cc1oc(C(=O)O)cc1CN`: the inhibition was -20.2%.
In the case of `CSc1ccccc1C(=O)Nc1cccc(C(C)=O)c1`, the inhibition was 45% (active).
The same measure for `CCS(=O)(=O)NCCc1ccc(OC)c(OC)c1`: -7.94%; for `Cc1ccc(N2C(=O)CC(Nc3cccc4ccccc34)C2=O)cc1` (configuration not stated): 0.34%; for `Clc1ccc(-c2ncc3ccccn23)c(Cl)c1`: 2.07%.
For `Cn1c2c(c(=O)n(C)c1=O)C1c3ccccc3OCC1C(C)(C)O2` (configuration not stated) the value was -2.4%; for `O=C(O)Cc1ccc(NC(=O)C2CCCCC2C(=O)O)cc1` (configuration not stated), 46.5% (active).
With `CC(=O)c1ccc(S(=O)(=O)N2CCN(C(=O)/C=C/c3ccc4ccccc4n3)CC2)cc1`, the inhibition was -6.25%.
For `CC1C(=O)NC(=O)C1c1ccccc1` (configuration not stated) the value was 1.86%; for `COC(=O)C1=C(C)N=C2SC(C)C(=O)N2C1/C=C/c1ccccc1` (configuration not stated), 61.9% (active); for `Cc1nc(COc2cccc(Cl)c2)sc1C(=O)/C=C/N(C)C`, 0.93%.
Regarding `COC(=O)c1oc2ccc(Br)cc2c1NC(C)=O`, the inhibition was 41.8% (active).
For `CCn1c2ccccc2c2cc(CC(N)=O)ccc21`, the inhibition was 0.83%.
For the compound `C/C(Cc1ccccc1)=N\NC(=O)CNC(=O)c1ccc2c(c1)OCCO2`, the inhibition was -2.98%.
`COCc1cc(=O)[nH]c(SC)n1`: the inhibition was 4.7%.
With `COC(=O)Cn1cc(C(=O)c2cccs2)c2ccccc21`, the inhibition was 40.6% (active).
With `COc1ccccc1N1CCN(CCCCOc2ccc(F)cc2)CC1`, the inhibition is 40.1% (active).
In the case of `Cn1c2c(c(=O)n(C)c1=O)[C@@H]1c3c(ccc4ccccc34)OC[C@@H]1CO2`, the inhibition is 21.4%.
The same measure for `O=C(NNC(=O)c1csc(-c2cccnc2)n1)Nc1ccc(Cl)cc1`: -0.51%; for `Cc1ccc(Nc2nc(Cl)c(C=O)s2)cc1`: 0.92%.
For `CS(=O)(=O)n1nc(-c2ccco2)nc1N` the value was -7.61%; for `CCSc1nc(C)nc2c1oc1ccccc12`, 2.97%; for `CCC(C)OC(=O)C(C)Oc1ccc(-c2ccccc2)cc1` (configuration not stated), 54.9% (active).
As to `COc1cccc(NC(=O)c2ccc(S(=O)(=O)N(C)C)cc2)c1`, the inhibition was 58.8% (active).
On to `COc1ccc(N2CCC(CNC(=S)Nc3c(C)cccc3C)C2)cc1` (configuration not stated), for which the inhibition was -0.97%.
For the compound `Cc1ccnc(NC(=O)CCC(=O)N(CC(=O)NCc2ccccc2)Cc2ccco2)c1`, the inhibition is -56.9%.
For `COc1ccc(N=C(C)c2sc3ccccc3c2O)cc1` the value was 2.85%.
For `O=C(O)c1ccccc1-c1ccccc1C(=O)Nc1cccc2ccccc12`, the inhibition was 3.53%.
With `CC(C)CNC(=O)C1CCCN(S(=O)(=O)c2ccc(-n3cnnn3)cc2)C1` (configuration not stated), the inhibition is 11.1%.
With `C=CCNc1cnn(-c2ccc(C)cc2)c(=O)c1Cl`, the inhibition was 58% (active).
With `CCCc1ccc(C(=O)[C@@H]2[C@@H](C(C)=O)N3c4ccc(F)cc4C=C[C@@H]3[C@@]23C(=O)Nc2ccccc23)cc1`, the inhibition is 3.66%.
As for `O=C(NC1CCCCC1)c1cc(C2CC2)on1`, the inhibition was -1.29%.
